# Values joined by “and” are separate entries in the source; they are usually repeats but may differ in a detail not shown here. Equal values may be shown once. ± gives the uncertainty stated by the source.
# Legend:
# HEK293T-Rex XBP1-RLuc = test: XBP1-RLuc splicing reporter activation, triplicate, relative to 500 nM thapsigargin (% of thapsigargin); higher = stronger IRE1/XBP1s reporter activation; details: 6.8 µM; 18 h; screen: confirmation
# Description: (§1)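 HEK293T-Rex cells stably expressing the ERSE-firefly luciferase (BiP promoter, ATF6-preferring) or XBP1-splicing Renilla luciferase (IRE1/XBP1s) reporter, 1536-well plates, compound at 6.8 µM for 18 hr at 37 °C; luminescence read […] and expressed as % activation = 100*(compound - median DMSO)/(median 500 nM thapsigargin - median DMSO). Primary screen was single-pass; confirmation screen in triplicate (mean ± SD).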
# HEK293T-Rex ERSE-FLuc = test: ERSE-FLuc reporter activation, triplicate confirmation, relative to 500 nM thapsigargin (% of thapsigargin); higher = stronger ATF6/ERSE reporter activation; details: 6.8 µM; 18 h; screen: confirmation
# Description: as §1
Compound,XBP1-RLuc splicing reporter activation (HEK293T-Rex XBP1-RLuc),ERSE-FLuc reporter activation (HEK293T-Rex ERSE-FLuc)
Cc1ccn2cc(-c3ccc(O)c(O)c3)nc2c1,17.8 ± 5,36.4 ± 12
CCCNC(=O)c1ccc2nc(-c3ccc4[nH]ccc4c3)sc2c1,-0.994 ± 0.65,33.4 ± 9.7
COc1ccccc1/C=N/Nc1nc(-c2ccccc2)cc(=O)[nH]1,7.58 ± 1.9,25.2 ± 1.8
O=[N+]([O-])c1ccc2nc(/C=C/c3ccccc3)[nH]c2c1,1.8 ± 0.81,25.2 ± 1.7
O=C1N/C(=C\c2ccc(O)cc2)C(O)=C1C=NCc1ccccc1,49.1 ± 2.3,27.6 ± 6.4
Cc1ccccc1NC(=O)c1sc2nc(N)c(C#N)c(-c3ccc(C(C)C)cc3)c2c1N,15.4 ± 2.4,36.7 ± 3.3
Cc1ccc(O)c(NC(=O)CCc2ccccc2)c1,17.5 ± 1.9,63.24 ± 0.61
O=C(/C=C/c1ccccc1)Nc1ccc(Br)cn1,0.069 ± 1.1,27.6 ± 6.8
CCOc1ccc2nc(NC(=O)c3ccn(C)n3)sc2c1,-1.23 ± 2,30 ± 23
Oc1ccc(/C=N/Nc2cccc3cccnc23)cc1O,17.3 ± 2.3,33.1 ± 4.8
N#Cc1c(NC(=O)c2cnccn2)sc2c1CCCC2,2.98 ± 3.5,40.2 ± 22
Nc1ccccc1NC(=O)c1ccc(C(F)(F)F)cc1,11.1 ± 2.7,27.2 ± 5.7
O=c1cc(-c2ccc(O)c(O)c2)oc2cc(O)cc(O)c12,16.5 and 14.4,46 and 36.9
O=C(N/N=C\c1ccccc1[N+](=O)[O-])c1[nH]nc2c1CCc1ccccc1-2,3.05 ± 1.7,31.4 ± 3
O=C(Nc1ccc(O)cc1)c1ccc2ccccc2c1,6.41 ± 0.68,28.3 ± 11
Cc1ccc(O)c(NC(=O)c2cc(-c3ccc(O)cc3)on2)c1,22.4 ± 1.8,54.1 ± 9
CC(Oc1ccc(Cl)cc1Cl)C(=O)NNC(=O)c1ccc(O)c(O)c1 (configuration not stated),15.4 ± 1.8,28.5 ± 5.5
CCCCCOc1ccc(N/C(N)=N/c2nc(C)cc(C)n2)cc1,159 ± 6.3,110 ± 12
Nc1ccc2sc(-c3cc(Cl)c(N)c(Cl)c3)nc2c1,10.16 ± 0.093,30.8 ± 2.4
Oc1ccc(-c2cnc3c(Nc4ccc5[nH]ccc5c4)nccn23)cc1,39.2 ± 1.5,35.7 ± 5.6
O=C(N/N=C/c1ccc(Cl)cc1)c1n[nH]c2c1CCCC2,3.79 ± 8.1,42 ± 8.6
CC(=O)Oc1ccc2cc(NC(=O)c3ccc(C)cc3)c(=O)oc2c1,12.1 ± 1.8,29.7 ± 6
Cc1ccc2nc(NC(=O)c3cccc4ccccc34)sc2c1,4.94 ± 1.5,43.1 ± 7.8

Compound,XBP1-RLuc splicing reporter activation (HEK293T-Rex XBP1-RLuc),ERSE-FLuc reporter activation (HEK293T-Rex ERSE-FLuc)
COc1ccc(-c2cnnc(N/N=C/c3ccc(O)c(O)c3)n2)cc1,24 ± 2.2,35.9 ± 7.5
Nc1nc(Nc2ccc(Cl)cc2)nc2ccccc12,8.65 ± 0.74,30.7 ± 5.2
COc1ccc(-c2nn(-c3ccccc3)cc2/C=C/C(=O)O)cc1[N+](=O)[O-],8.64 ± 1.1,31.7 ± 4.4
Cc1ccc(O)c(N/C=C/C(=O)c2cccs2)c1,4.09 ± 1.2,62.1 ± 12
Cc1ccc(NC(=O)/C=C/c2ccco2)nc1,5.22 ± 0.94,27.9 ± 7.1
O=C(Nc1ccc2c(c1)OCCO2)C(=O)Nc1ccccc1Cl,-0.329 ± 3.7,27 ± 5.6
CNC(=O)c1ccccc1Nc1cc(NC(=O)Cc2ccc(F)c(F)c2)ncc1C(F)(F)F,91.3 ± 2.1,54.6 ± 9
CCCNC(=O)c1cc(-c2cccs2)on1,5.97 ± 0.33,51.5 ± 5.4
Cc1cc2nc(-c3ccc(SCC#N)nc3)[nH]c2cc1C,2.7 ± 0.91,26.8 ± 1.7
CC(=O)Nc1ccc2nc(-c3ccc(OC(C)=O)cc3)sc2c1,21.7 ± 1,25.9 ± 3.6
Cc1cc(C)nc(/N=C(\N)Nc2ccc(OCCC(C)C)cc2)n1,101 ± 1.1,58.2 ± 6.3
Oc1cccc(/C=N/Nc2ccc(Cl)nn2)c1O,19 ± 1.9,35 ± 6
COC(=O)c1ccc2c(COC(C)=O)c(OC(C)=O)ccc2c1COC(C)=O,24.5 ± 2.2,113 ± 10
O=C(CC(=O)Nc1ccc2nc3n(c(=O)c2c1)CCCCC3)NCc1ccco1,22.3 ± 2.9,28 ± 11
CCCCCC(=O)Nc1ccc(C(=O)Nc2ccccc2O)cc1,9.29 ± 0.42,44.9 ± 11
Cc1ccc(-c2csc(Nc3ccc(O)cc3)n2)cc1,21.3 ± 2.7,26.7 ± 7.1
Cc1ccc(O)c(NC(=O)c2cc(-c3ccc(F)cc3)on2)c1,15.9 ± 0.37,31.9 ± 8.4
Cc1ccc(C(=O)Nc2ccccc2N)cc1,14.1 ± 1.3,56.8 ± 4.5
Cn1c(-c2cccc(Cl)c2)cnc1NC(=O)c1ccccc1,2.86 ± 0.72,25.6 ± 3.7
O=c1/c(=C/c2ccc(O)c(O)c2)sc2nc3ccccc3n12,6.32 ± 0.52,37.5 ± 3.7
CN(C)c1ccc(/C=C(/C#N)C(=O)Nc2ccc(O)cc2)cc1,22.2 ± 0.63,33.3 ± 5
COc1ccc2[nH]c3c(N4CCCCC4)ncnc3c2c1,4.28 ± 0.66,28.3 ± 2.6
N#C/C(=C/c1ccc(O)c(O)c1)c1nc2ccccc2[nH]1,10.3 ± 0.38,29.7 ± 1.1

# Source: the supplement of paper PMC4954754
